Reference: PubChem BioAssay AID1159580 (chemical genetic matrix, 2015)
The whole screen tested about 5,500 compounds, of which about 2,000 (36%) were called active. Roughly 18% stayed inconclusive and do not appear here. Cut-off read from the data, not from the text of the source: active = normalized growth mostly below about 0.91 (no sharp cut-off); inconclusive = no clear call, values can overlap the other calls; inactive = mostly above about 0.92. This is one part of the list.

Test: chemical genetic growth profiling, strain panel (AID 1159580);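 note: tested at 20 µM; growth read once vehicle control cultures reached saturation at 30 °C; 1 = growth at the plate median or of vehicle wells; lower values mean less growth of the strain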
Settings: growth OD

Measured: normalized growth

O=C1C(O)=C(O)C(=O)C(O)=C1O
inactive: S. cerevisiae deletion strains, locus YJR075W, strain HOC1, stronger effect = lower value 0.999 | S. cerevisiae deletion strains, locus YKL009W, strain mrt4, stronger effect = lower value 0.983 | S. cerevisiae deletion strains, locus YKL068W, stronger effect = lower value 0.979 | S. cerevisiae deletion strains, locus YKL085W, strain MDH1 (second series), stronger effect = lower value 0.956 | S. cerevisiae deletion strains, locus YKL085W, strain MDH1, stronger effect = lower value 0.956 | S. cerevisiae deletion strains, locus YKL160W, strain elf1, stronger effect = lower value 1.03 | S. cerevisiae deletion strains, locus YKL190W, strain CNB1, stronger effect = lower value 0.98 | S. cerevisiae deletion strains, locus YKR001C, strain vps1, stronger effect = lower value 0.995 | S. cerevisiae deletion strains, locus YKR026C, strain gcn3, stronger effect = lower value 1.02 | S. cerevisiae deletion strains, locus YKR091W, strain srl3, stronger effect = lower value 0.999 | S. cerevisiae deletion strains, locus YLL001W, strain dnm1, stronger effect = lower value 1.01 | S. cerevisiae deletion strains, locus YLL026W, stronger effect = lower value 1.02 | S. cerevisiae deletion strains, locus YLL041C, strain sdh2, stronger effect = lower value 1.01 | S. cerevisiae deletion strains, locus YLR027C, strain aat2, stronger effect = lower value 1.02 | S. cerevisiae deletion strains, locus YLR039C, strain RIC1, stronger effect = lower value 0.957 | S. cerevisiae deletion strains, locus YLR058C, strain SHM2, stronger effect = lower value 0.98 | S. cerevisiae deletion strains, locus YLR102C, strain apc9, stronger effect = lower value 0.989 | S. cerevisiae deletion strains, locus YLR113W, strain HOG1, stronger effect = lower value 0.969 | S. cerevisiae deletion strains, locus YLR221C, strain rsa3, stronger effect = lower value 1 | S. cerevisiae deletion strains, locus YLR258W, strain gsy2, stronger effect = lower value 1.03 | S. cerevisiae deletion strains, locus YLR262C, strain YPT6 (second series), stronger effect = lower value 0.995 | S. cerevisiae deletion strains, locus YLR262C, strain YPT6, stronger effect = lower value 0.946 | S. cerevisiae deletion strains, locus YLR268W, strain sec22, stronger effect = lower value 0.964 | S. cerevisiae deletion strains, locus YLR320W, strain mms22, stronger effect = lower value 1.01 | S. cerevisiae deletion strains, locus YLR330W, strain CHS5, stronger effect = lower value 1.01 | S. cerevisiae deletion strains, locus YLR342W, strain FKS1 (second series), stronger effect = lower value 1.07 | S. cerevisiae deletion strains, locus YLR342W, strain FKS1, stronger effect = lower value 1.01 | S. cerevisiae deletion strains, locus YLR357W, strain rsc2, stronger effect = lower value 0.989 | S. cerevisiae deletion strains, locus YLR370C, strain arc18, stronger effect = lower value 1.01 | S. cerevisiae deletion strains, locus YLR371W, strain rom2, stronger effect = lower value 1 | S. cerevisiae deletion strains, locus YLR384C, strain iki3, stronger effect = lower value 1.03 | S. cerevisiae deletion strains, locus YLR418C, strain cdc73, stronger effect = lower value 0.944 | S. cerevisiae deletion strains, locus YML016C, strain PPZ1, stronger effect = lower value 0.988 | S. cerevisiae deletion strains, locus YML032C, strain rad52, stronger effect = lower value 1.01 | S. cerevisiae deletion strains, locus YML120C, strain ndi1, stronger effect = lower value 1.01 | S. cerevisiae deletion strains, locus YML124C, strain tub3, stronger effect = lower value 0.997 | S. cerevisiae deletion strains, locus YMR058W, strain fet3, stronger effect = lower value 1.02 | S. cerevisiae deletion strains, locus YMR078C, strain ctf18, stronger effect = lower value 0.995 | S. cerevisiae deletion strains, locus YMR125W, strain sto1, stronger effect = lower value 1.02 | S. cerevisiae deletion strains, locus YMR129W, stronger effect = lower value 1.01 | S. cerevisiae deletion strains, locus YMR205C, strain PFK2, stronger effect = lower value 1 | S. cerevisiae deletion strains, locus YMR223W, strain ubp8, stronger effect = lower value 1.03 | S. cerevisiae deletion strains, locus YMR231W, strain pep5, stronger effect = lower value 1 | S. cerevisiae deletion strains, locus YMR263W, strain SAP30, stronger effect = lower value 0.96 | S. cerevisiae deletion strains, locus YMR307W, strain GAS1, stronger effect = lower value 1.03 | S. cerevisiae deletion strains, locus YNL067W, strain RPL9B, stronger effect = lower value 0.969 | S. cerevisiae deletion strains, locus YNL071W, strain lat1, stronger effect = lower value 1.02 | S. cerevisiae deletion strains, locus YNL128W, strain TEP1, stronger effect = lower value 0.944 | S. cerevisiae deletion strains, locus YNL153C, strain GIM3, stronger effect = lower value 0.956 | S. cerevisiae deletion strains, locus YNL183C, strain NPR1, stronger effect = lower value 0.927 | S. cerevisiae deletion strains, locus YNL209W, strain ssb2, stronger effect = lower value 1 | S. cerevisiae deletion strains, locus YNL233W, strain BNI4, stronger effect = lower value 0.982 | S. cerevisiae deletion strains, locus YNL248C, strain rpa49, stronger effect = lower value 1.05 | S. cerevisiae deletion strains, locus YNL250W, strain rad50, stronger effect = lower value 0.966 | S. cerevisiae deletion strains, locus YNL271C, strain bni1, stronger effect = lower value 0.998 | S. cerevisiae deletion strains, locus YNL298W, strain CLA4, stronger effect = lower value 0.98 | S. cerevisiae deletion strains, locus YNL307C, strain MCK1, stronger effect = lower value 1.02 | S. cerevisiae deletion strains, locus YNL322C, strain KRE1 (second series), stronger effect = lower value 1.02 | S. cerevisiae deletion strains, locus YNL322C, strain KRE1, stronger effect = lower value 0.98 | S. cerevisiae deletion strains, locus YNR049C, strain mso1, stronger effect = lower value 1.01 | S. cerevisiae deletion strains, locus YNR052C, strain pop2, stronger effect = lower value 1.02 | S. cerevisiae deletion strains, locus YOL006C, strain TOP1, stronger effect = lower value 0.968 | S. cerevisiae deletion strains, locus YOL012C, strain htz1 0.781 | S. cerevisiae deletion strains, locus YOL147C, strain pex11, stronger effect = lower value 0.993 | S. cerevisiae deletion strains, locus YOR001W, strain rrp6, stronger effect = lower value 0.999 | S. cerevisiae deletion strains, locus YOR061W, strain CKA2, stronger effect = lower value 0.961 | S. cerevisiae deletion strains, locus YOR069W, strain VPS5, stronger effect = lower value 1 | S. cerevisiae deletion strains, locus YOR070C, strain gyp1, stronger effect = lower value 1.01 | S. cerevisiae deletion strains, locus YOR080W, strain dia2, stronger effect = lower value 1.02 | S. cerevisiae deletion strains, locus YOR083W, strain WHI5, stronger effect = lower value 0.984 | S. cerevisiae deletion strains, locus YOR106W, strain vam3, stronger effect = lower value 1.02 | S. cerevisiae deletion strains, locus YOR136W, strain idh2, stronger effect = lower value 0.999 | S. cerevisiae deletion strains, locus YOR144C, strain elg1, stronger effect = lower value 0.989 | S. cerevisiae deletion strains, locus YOR184W, strain ser1, stronger effect = lower value 1.08 | S. cerevisiae deletion strains, locus YOR231W, strain MKK1, stronger effect = lower value 0.987 | S. cerevisiae deletion strains, locus YOR265W, strain rbl2, stronger effect = lower value 1.01 | S. cerevisiae deletion strains, locus YOR270C, strain vph1, stronger effect = lower value 1.05 | S. cerevisiae deletion strains, locus YOR290C, strain snf2, stronger effect = lower value 1.02 | S. cerevisiae deletion strains, locus YOR316C, strain cot1, stronger effect = lower value 0.988 | S. cerevisiae deletion strains, locus YPL051W, strain arl3, stronger effect = lower value 1.01 | S. cerevisiae deletion strains, locus YPL055C, strain LGE1, stronger effect = lower value 0.898 | S. cerevisiae deletion strains, locus YPL078C, strain atp4, stronger effect = lower value 1.03 | S. cerevisiae deletion strains, locus YPL106C, strain sse1, stronger effect = lower value 1.03 | S. cerevisiae deletion strains, locus YPL240C, strain hsp82, stronger effect = lower value 1.01 | S. cerevisiae deletion strains, locus YPL241C, strain CIN2, stronger effect = lower value 0.991 | S. cerevisiae deletion strains, locus YPL256C, strain CLN2, stronger effect = lower value 0.964 | S. cerevisiae deletion strains, locus YPR119W, strain clb2, stronger effect = lower value 0.996 | S. cerevisiae deletion strains, locus YPR141C, strain kar3, stronger effect = lower value 0.952 | S. cerevisiae deletion strains, locus YPR163C, strain tif3, stronger effect = lower value 0.998 | S. cerevisiae deletion strains, locus YPR167C, strain met16, stronger effect = lower value 0.99 | S. cerevisiae deletion strains, strain wtn01, stronger effect = lower value 0.994 | S. cerevisiae strains, strain wild type, stronger effect = lower value 0.989
